Experimental data taken from PubChem BioAssay AID1259313 (Sanford-Burnham Center for Chemical Genomics, 2017).
The campaign covered roughly 340,000 compounds. About 8,500 (2.5%) were called active.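 How the source made its calls: active means melting temperature shift of at least 10% of the positive control shift, at one fixed dose; inactive means the rest.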 This excerpt belongs to a sample that is enriched for actives.

system: Glutamate receptor ionotropic, NMDA 3A (GRIN3A) ligand-binding domain; assay: NR3A LBD thermal stabilization by compounds – biophysical, differential scanning fluorimetry, uHTS, primary screen (AID 1259313); details: at 25 µM, active compounds read high, 0% = protein alone, 100% = glycine-bound protein

Tm shift relative to glycine control, active:
CCN1C(=O)C(CC(=O)Nc2cc(C)ccc2C)SC1=Nc1ccc(S(N)(=O)=O)cc1 (configuration not stated) 14.2%
O=C(NC(Cc1c[nH]c2ccccc12)C(=O)N/N=C/c1ccc(Br)cc1)c1cccs1 (configuration not stated) 19.7%
CC(=O)Nc1ccc(NC(=O)COc2ccc(-c3ccccc3)cc2)cc1 12.4%
Cc1ccc(NC(=O)CC2C(=O)N(Cc3ccccc3)C(=S)N2NC(=O)c2cccc(F)c2)c(C)c1 (configuration not stated) 19.1%
CCOC(=O)c1ccc(NC(=O)c2c(NCc3ccccc3)[nH]c(=O)[nH]c2=O)cc1 14.9%
COC(=O)[C@]1(Cc2ccccc2)N[C@H](CN(C)S(=O)(=O)c2ccc(OC(F)(F)F)cc2)[C@@H]2C(=O)N(Cc3ccccc3)C(=O)[C@@H]21 18.1%

Tm shift relative to glycine control, inactive:
O=C(NN1C(=O)C2C3C=CC(O3)C2C1=O)c1ccccc1 (configuration not stated) -2.22%
Cc1csc(NC(=O)c2ccc(-c3ccc(Cl)cc3Cl)o2)n1 -7.24%
CCn1nc(C)c(/C=N/NC(=O)Cc2ccc(Cl)cc2)c1C 1.94%
CC(=O)c1cccc(NC(=O)C2CCCN2S(=O)(=O)c2cccc3nsnc23)c1 (configuration not stated) 1.52%
Cc1sc(NC(=O)C2=COCCO2)c(C#N)c1C -1.88%
O=C(CSc1ncnc2scc(-c3ccccc3)c12)NCc1ccc2c(c1)OCO2 -0.99%
Cc1ccc(S(=O)(=O)N2CCCCC2)cc1C(=O)N1CCN(CCO)CC1 2.45%
CC(C)CN(Cc1c(O)ccc2c(=O)c(-c3ccccc3)coc12)CC(C)C -7.19%
O=C(O)c1cc2ccccc2c(=O)s1 -0.71%
CCCC(=O)NC(=S)Nc1ccc(CN2CCOCC2)cc1 1.2%
O=C(COc1ccccc1F)NNC(=O)c1cc(Br)ccc1Cl 0.51%
Cc1cc(NC(=O)c2ccc(F)cc2)ccc1NC(=O)c1ccco1 -2.39%
CCOC(=O)N1CCN(CC(=O)c2ccc3c(c2)CCN3)CC1 -1.56%
Cc1ccc(NC(=O)Nc2ccc3oc(C)nc3c2)cc1 -7.01%
O=C(NCc1ccccc1)c1ccc(S(=O)(=O)Nc2cccc(C(F)(F)F)c2)cc1 8.53%
CCc1ccc(CN(C)C(=O)C2CCC(=O)N(Cc3cccc(OC)c3)C2)nc1 (configuration not stated) 1.62%
CN(NC(=O)c1ccccc1F)c1nc(C(F)(F)F)nc2ccccc12 0.16%
COc1ccc2oc(C(=O)NCc3ccco3)c(C)c2c1 0.95%
COc1cc2c(cc1OC)C(c1ccccc1Br)NC(=O)C2 (configuration not stated) -0.95%
O=C(NC(=O)c1cc(OCC(F)(F)F)ccc1OCC(F)(F)F)Nc1ccccc1 -0.36%
CCN(CC)c1ccc(NC(=O)c2ccc(=O)[nH]c2)cc1S(=O)(=O)Nc1ccc(OC)cc1 -4.98%
